Measurements taken from PubChem BioAssay (NCI).
Compounds without any hit were thinned out: in the full panel of roughly 83,000, 20% have a hit.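 Results are percent growth after 48 hours of single-concentration exposure. 100 means growth as in untreated cells, lower positive values show inhibition; negative values down to -100 show cell death.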 Values without a mark were called inactive. Active and inactive are the calls of the source. How the source made its calls: active means growth percent below 10; inactive means the rest.

system: MDA-MB-468 breast; assay: NCI-60 one-dose screen, 48 h (100 = growth as untreated, 0 = no growth, -100 = all killed); details: 10 µM unless noted

SMILES	growth
Cc1ccc(CSc2nc(-c3ccc(Cl)cc3)c(C#N)c(N3CCNCC3)n2)cc1	81.5%
CCCCn1c(=O)c(/C=C/C(=O)/C=C/c2cc3ccccc3n(CCCC)c2=O)cc2ccccc21	-59.4% (active)
C/C(=N\NC(=O)Nc1ccccc1)c1nnn(-c2ccc([N+](=O)[O-])cc2)c1C	104%
C=CCNc1nnc(C)s1	104%
CCOC(=O)c1ccccc1SC(C[N+](=O)[O-])c1ccccc1 (stereo not given)	63.7%
CCN1CCN(c2nc(C)cc(N(CCCNc3ccnc4cc(Cl)ccc34)Cc3ccc4c(c3)OCO4)n2)CC1	-33.5% (active)
CCCCCCCCCCCCCCCCCC(=O)NCCNC(=O)CCCCCCCCCCCCCCCCC	102%
CC1(C)C2CCC(O)(C(=O)O)C1C2 (stereo not given)	106%
CCCCNC(=O)C(=O)NCCCC	102%
CC(=O)[C@H]1CC[C@H]2[C@@H]3C[C@H](C)C4=CC(=O)CC[C@]4(C)[C@H]3C(=O)C[C@]12C	106%
O=C(/C=C/c1cccc2ccccc12)Nc1ncc(Cc2ccccc2)s1	-14.4% (active)
COc1ccc(S(=O)(=O)N2CC3(COC3)C2)cc1NC(=O)c1[nH]c(C)c2c1CCCCC2=O	22.2%
Nc1ccc2c(c1)/C(=N/O)c1cc([N+](=O)[O-])ccc1-2	89.8%
COc1ccc(/C=C/C(=O)NCC(C)O)cc1 (stereo not given)	94.2%
O=C(Nc1ccc(-n2cc(-c3ccncc3)c(-c3ccc(Cl)c(O)c3)n2)cc1)Nc1ccc(Cl)c(C(F)(F)F)c1	-19.8% (active)
